Test results from PubChem BioAssay (NCI).
Compounds without any hit were thinned out: in the full panel of roughly 83,000, 20% have a hit.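 Method: cells in 96-well plates; compound added at one concentration; 48 h incubation; percent growth measured; values under 10 scored active.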 Values without a mark were called inactive. Active and inactive are the calls of the source.

Key:
Assay in all cases: NCI-60 one-dose screen, 48 h (100 = growth as untreated, 0 = no growth, -100 = all killed)
Details in all cases: 10 µM unless noted
DU-145 prostate = test system: DU-145 prostate
K-562 leukemia = test system: K-562 leukemia
MALME-3M melanoma = test system: MALME-3M melanoma
MDA-MB-231 breast = test system: MDA-MB-231 breast
RXF 393 renal = test system: RXF 393 renal
SF-268 CNS = test system: SF-268 CNS
SF-295 CNS = test system: SF-295 CNS
SF-539 CNS = test system: SF-539 CNS
UACC-257 melanoma = test system: UACC-257 melanoma
M14 melanoma = test system: M14 melanoma
HCT-15 colon = test system: HCT-15 colon
HT29 colon = test system: HT29 colon
SNB-75 CNS = test system: SNB-75 CNS
SNB-19 CNS = test system: SNB-19 CNS
U251 CNS = test system: U251 CNS
PC-3 prostate = test system: PC-3 prostate
SK-MEL-5 melanoma = test system: SK-MEL-5 melanoma
UACC-62 melanoma = test system: UACC-62 melanoma
LOX IMVI melanoma = test system: LOX IMVI melanoma
SK-MEL-28 melanoma = test system: SK-MEL-28 melanoma

| SMILES | growth (DU-145 prostate) | growth (K-562 leukemia) | growth (MALME-3M melanoma) | growth (MDA-MB-231 breast) | growth (RXF 393 renal) | growth (SF-268 CNS) | growth (SF-295 CNS) | growth (SF-539 CNS) | growth (UACC-257 melanoma) | growth (M14 melanoma) | growth (HCT-15 colon) | growth (HT29 colon) | growth (SNB-75 CNS) | growth (SNB-19 CNS) | growth (U251 CNS) | growth (PC-3 prostate) | growth (SK-MEL-5 melanoma) | growth (UACC-62 melanoma) | growth (LOX IMVI melanoma) | growth (SK-MEL-28 melanoma) |
| --- | --- | --- | --- | --- | --- | --- | --- | --- | --- | --- | --- | --- | --- | --- | --- | --- | --- | --- | --- | --- |
| CN(C)C(=O)c1cc(-c2ccc3ncnc(NCc4ccccc4)c3c2)cnc1N | 55.6% | 95.9% | 101% | 70% | -4.14% (active) | 65.7% | 91.7% | 90.4% | 94.4% | 109% | 105% | 101% | 33.4% | 88.7% | 99% | 85.7% | 93.9% | 89.3% | 75% | 91.4% |
| O=S(=O)(NC1c2ccccc2C[C@H]1O)c1ccc(Cl)cc1Cl (stereo not given in full) | 114% | 95.2% | 93.6% | 99.5% | 107% | 96.7% | 108% | 101% | 102% | 92.3% | 94.6% | 109% | 86.4% | 96.3% | 98.7% | 84.1% | 99.4% | 74.9% | 93.3% | 102% |
| CCN(CC)c1ccc(NC2=C(Cl)C(=O)c3nc(C)ccc3C2=O)cc1 | 87.9% | 0.916% (active) | -11.1% (active) | -46.5% (active) | -95.1% (active) | 90.8% | 105% | 102% | -57.7% (active) | 40.4% | -52.7% (active) | 104% | 126% | 102% | 94.3% | 74.2% | 79.3% | 95.2% | -71.6% (active) | 37.5% |
| COC(=O)c1[nH]nc2c1C1(C(=O)N(C)c3ccccc31)C(C#N)=C(N)O2 (stereo not given) | 102% | 113% | 103% | 107% | 114% | 97.3% | 118% | 96.5% | 103% | 104% | 101% | 104% | 91.5% | 101% | 105% | 91% | 99.4% | 96.1% | 97% | 105% |
| O=c1c2ccccc2nc(COc2ccccc2)n1NS(=O)(=O)c1ccc(Cl)cc1 | 100% | 47.3% | 82.1% | 67.4% | 97% | 88.6% | 97.2% | 86.9% | 91.2% | 74.2% | 54.4% | 80% | 36.9% | 79.8% | 87.8% | 82.7% | 94.5% | 76.9% | 83.6% | 87.1% |
| CCCn1cnc2c(c1=N)C(c1ccc(F)cc1)c1sc3c(C)cccc3c1O2 (stereo not given) | 27.5% | 5.29% (active) | 47.1% | 53% | -39% (active) | 53.8% | -0.689% (active) | -27.1% (active) | 70.8% | 9.53% (active) | 18.5% | 57% | -4.36% (active) | 22.4% | 24.4% | 33.4% | 24.8% | 27.7% | 28.8% | 45.1% |
| CCCCCCCn1cc2c(NCCc3ccccc3)ncnc2n1 | 102% | 88.6% | 94.4% | 94% | 104% | 99.3% | 90% | 95.9% | 102% | 100% | 95.6% | 118% | 90.6% | 90.4% | 96.1% | 92.8% | 99.6% | 74.2% | 117% | 101% |
| O=C(CSc1nc2ccccc2c(=O)n1-c1ccccc1)Nc1ccc(-c2nc3ccc([N+](=O)[O-])cc3[nH]2)cc1 | 84.2% | 42.7% | 71.1% | 76.8% | 64.5% | 76.2% | 103% | 78.2% | 95.8% | 93.3% | 61.3% | 79.3% | 82.5% | 81.8% | 87.6% | 69.7% | 91.4% | 51.9% | 37.8% | 82.6% |
| C[C@@H](Nc1c(C#N)cnc2ccc(-c3cnc(Cl)c(NS(C)(=O)=O)c3)cc12)c1ccccc1 | 7.73% (active) | 15.3% | -12.9% (active) | 11.5% | -40.2% (active) | -1.52% (active) | -20.8% (active) | -20.7% (active) | 14.8% | 4.3% (active) | 10.2% | 11.6% | -30% (active) | 15.7% | 15.2% | 5.67% (active) | -82.8% (active) | -12% (active) | -24.6% (active) | 5.72% (active) |
| NS(=O)(=O)c1ccc(Nc2cc(-c3ccccc3)nc(SCC(=O)c3ccccc3)n2)cc1 | 103% | 98.1% | 93% | 92.9% | 94.9% | 97.1% | 99.6% | 101% | 99% | 98.4% | 99.4% | 106% | 91.6% | 91.7% | 100% | 98.4% | 98.6% | 91.1% | 97.8% | 104% |
| COc1ccc(-c2nc(C(Cl)Cl)nc3cc(-c4ccccc4)nn23)cc1 | -26.7% (active) | 7.86% (active) | -44.9% (active) | 6.65% (active) | -82.1% (active) | 14.2% | 9.62% (active) | 35.5% | 4.58% (active) | -69% (active) | 4.52% (active) | -20.2% (active) | -9.44% (active) | 5.79% (active) | -51.7% (active) | 35.5% | 34.1% | 37.9% | 23.7% | -46.4% (active) |
| CCCn1cnc2c(c1=N)C(c1ccc(OC)cc1)c1sc3c(C)cccc3c1O2 (stereo not given) | 19.1% | 13% | 57.8% | 27.4% | -5.55% (active) | 39% | -6.82% (active) | -21.6% (active) | 86.7% | 2.53% (active) | 14.6% | 7.24% (active) | 17.8% | 24% | 20.6% | 6.95% (active) | 40.3% | 14.3% | 25.1% | 53.9% |
| CCO/C=N/C1=C(C#N)C(c2ccc(OC)cc2)c2sc3c(C)cccc3c2O1 (stereo not given) | 22% | 12.6% | 60.6% | 27.5% | -23.9% (active) | 54.1% | 1.06% (active) | -11.6% (active) | 88.7% | 5.22% (active) | 18.2% | 10% | 28.2% | 28.3% | 22.1% | 9.28% (active) | 39.5% | 17.3% | 34.8% | 55.7% |
| CC(=O)O[C@@H]1C(=O)N(c2cnccn2)[C@H]1c1ccccc1[N+](=O)[O-] | 2.33% (active) | 9.97% (active) | 51.8% | 22.4% | 62.9% | 19.4% | 23.9% | -32.5% (active) | 44.7% | -2.82% (active) | 15.9% | 2.42% (active) | 21.5% | 41.8% | -3.35% (active) | 24.6% | -57.2% (active) | 30% | 6.26% (active) | 57.1% |
| CC(C)(C)n1nnnc1C(Nc1cccc2c1OCO2)c1cc2cccc3ccc4cccc1c4c32 (stereo not given) | 97.5% | 75% | 93.2% | 80.5% | 40.6% | 78.7% | 81.9% | 93% | 100% | 97.8% | 71% | 81.2% | 115% | 83.5% | 85.9% | 59.4% | 85% | 65.3% | 86.7% | 94.4% |
| Nc1ncc(-c2ccc3ncnc(N4CCc5cc(F)c(Cl)cc54)c3c2)cn1 | 10.8% | 34.6% | 33.6% | 0.108% (active) | -47.5% (active) | 16.9% | 13.2% | 8.74% (active) | 50.6% | 33.8% | 18.2% | 24.1% | -32.2% (active) | 43% | 45% | 10.5% | 29.2% | 22.2% | 9.68% (active) | 40.5% |
